Reference: PubChem BioAssay AID1347416 (National Center for Advancing Translational Sciences (NCATS), 2020)
Hit rate of the full screen: of about 4,100 compounds, about 1,600 (39%) were called active. Another 25% or so got no clear call; they are omitted. This is one part of the list. Unmarked numbers belong to inactive results. Calls follow the shape of the dose curve; as a rule, active = well fitted inhibition curve with a large enough effect; inconclusive = small, poorly fitted or top-dose-only effect; inactive = no such curve, though single readings can be large or run the other way.

test: qHTS Validation assay for Inhibitors of Plasmodium falciparum Dd2 growth in vitro; also: nearly all actives have a fitted effect of over 70% in size; conditions: P. falciparum Dd2 in RBCs, SYBR Green growth, 72 h; series mostly up to 28.7 µM; activity change, negative = inhibition: at the top concentration
Method in brief: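 P. falciparum Dd2-infected red blood cells (2.5% hematocrit, 0.3% parasitemia) grown 72 h at 37 °C under 5% O2 with compounds in a titration, 29 uM to 0.5 nM final. Growth read as SYBR Green-1 fluorescence after ~16 h lysis; artesunate 300 nM as positive control.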
% is scaled to controls: 0 for no effect and ±100 for the full control effect; potency is read from the fitted curve at half-maximal effect.

| SMILES | activity change, negative = inhibition | Potency |
| --- | --- | --- |
| COc1cc2c(cc1OC)C(c1ccccc1N)=NCC2 | -18.1% |  |
| CNC(=O)[C@@H]1CN(C(=O)c2c[nH]c3ccccc23)C[C@H]1COC | -9.93% |  |
| COCCO[C@H]1C(=O)N(C2CCN(C(=O)COc3ccccc3)CC2)[C@H]1c1ccncc1 | 9.04% |  |
| O=C(Nc1ccc([C@@H](O)[C@H]2COCC(=O)N2Cc2ccc(F)cc2)cc1)c1ccc2c(c1)OCO2 | -12.2% |  |
| O=c1cc(Nc2ccc3c(c2)OCCO3)[nH]c(=O)n1C1CCCCC1 | -0.988% |  |
| CN(C)c1cc[n+](Cc2ccccc2)cc1 |  | 10.6 µM (active) |
| CCN(CC)S(=O)(=O)c1ccc(N2CCCCC2)c(NC(=O)C2=COCCO2)c1 |  | 6.68 µM (active) |
| O=C1NC(=S)S/C1=C\C=C\c1ccc([N+](=O)[O-])o1 |  | 5.31 µM (active) |
| COc1ccc(N(CC(=O)NCc2ccncc2)S(=O)(=O)c2ccc(C)c([N+](=O)[O-])c2)cc1 | 24.8% |  |
| CCCCN(C)CCCNC(=O)Cn1ncc2c3ccccc3n(Cc3cc(C)ccc3C)c2c1=O |  | 0.75 µM (active) |
| N#Cc1cc(C(=O)c2cc(Br)ccc2O)cn(C2CCCCC2)c1=O |  | 0.668 µM (active) |
| Cc1cc(Nc2ccc(C(C)C)cc2)n2ncnc2n1 |  | 4.22 µM (active) |
| Cc1ccc(Nc2nnc(SCC(=O)c3ccc(O)cc3O)s2)cc1 | -5.84% |  |
| CCC(C)(C)n1nnnc1C(c1cc2cccc(C)c2[nH]c1=O)N1CCN(C(=O)c2ccco2)CC1 (centres undefined) |  | 6.68 µM (active) |
| CC1CC(C)CN(C(=O)CNC(=O)c2sc3ccccc3c2Cl)C1 (centres undefined) | -21.5% |  |
| CCOC(=O)c1c(C)[nH]c(C)c1S(=O)(=O)N1CCN(c2cccc(C(F)(F)F)c2)CC1 | 19.3% |  |
| COCC1CN(C)CC12CCN(C(=O)CC1=CCCCC1)CC2 (centres undefined) | -27.3% |  |
| O=C1CN(Cc2ccc(-c3ccccc3)cc2)CCN1c1cc(Cl)ncn1 | 8.44% |  |
| Cc1ccc2oc(=O)c3cnn(CC(=O)Nc4cccc(C(F)(F)F)c4)c3c2c1 |  | 2.66 µM (active) |
| Cc1noc(-c2cn(C3CCN(C(=O)Cc4ccc(OC(F)(F)F)cc4)CC3)nn2)n1 | -9.53% |  |
| O=C(c1ccco1)c1cn(CCOc2ccc(F)cc2)c2ccccc12 |  | 6.68 µM (active) |
| CC(=O)Nc1ccc(/C(C)=N\NC(=O)c2ccc(-c3ccccc3)cc2)cc1 | 18.3% |  |
| O=C(NCc1nc(-c2ncccn2)no1)c1csc(-c2cccs2)n1 | 8.58% |  |
| Cn1nc(-c2nncn2CC2CC2)c2c1CCN(C(=O)c1[nH]nc3c1COc1ccccc1-3)C2 | -23.7% |  |

| SMILES | activity change, negative = inhibition | Potency |
| --- | --- | --- |
| Cc1ccc(C)c(NC2=C(c3ccc(C(F)(F)F)cc3)C(=O)c3ccccc32)c1 |  | 4.73 µM (active) |
| CCOC(=O)c1cn(CC)c2c(ccc3ccccc32)c1=O | 20.8% |  |
| CCCN1CCN(CCCNC(=O)c2ccc3c(c2)sc2nc(-c4ccc(OCC)cc4)cn23)CC1 |  | 4.22 µM (active) |
| N#Cc1cccc(C(=O)N2CCCN(Cc3ccncc3)C(c3ccccc3)CC(=O)NCC2)c1 (centres undefined) |  | 7.5 µM (active) |
| CCOc1ccc(C(=O)Nc2cc(C)on2)cc1 | -10.9% |  |
| COc1ccccc1NC(=O)N1CCOc2ccc(CN3CCc4ccccc4C3)cc2C1 |  | 2.37 µM (active) |
| CCc1ccc(CNC(=O)c2ccc(-c3nc(CSc4ccc(C)cc4)c(C)o3)cc2)cc1 | 30.9% |  |
| Cc1cn2nc(C(=O)N3CCC(C(=O)NCCc4ccccc4)CC3)cc2c(=O)[nH]1 | 3.72% |  |
| Cc1nn(-c2cccc(Br)c2)c(C)c1[C@@H]1C=C[C@@H](NC(=O)c2cccs2)C1 | -11.6% |  |
| Cc1ccc(O)c(CN2CCCC(c3nc(CC(C)C)no3)C2)c1 (centres undefined) |  | 9.44 µM (active) |
| CN1N=C(C(=O)N2CCc3c([nH]c4ccccc34)C2c2ccccc2Cl)CCC1=O (centres undefined) |  | 5.31 µM (active) |
| O=C(O)c1ccc(N/N=C/c2cn(-c3ccccc3)nc2-c2cccs2)cc1 |  | 2.66 µM (active) |
| CCO[C@@H]1OC(C(=O)N2CCN(Cc3ccc4c(c3)OCO4)CC2)=C[C@H](c2cn(C(C)=O)c3ccccc23)[C@H]1CCCO |  | 9.44 µM (active) |
| Cc1noc(C)c1COC(=O)/C=C/c1ccc(Cl)cc1 | -11.8% |  |
| Oc1ccccc1CN1CC(CNc2cccnc2)C2(C1)CN(c1ccccc1)C2 (centres undefined) |  | 10.9 µM (active) |
| NNC(=O)CN1C(=O)Nc2ccc(Cl)cc2C1c1ccccc1 (centres undefined) | 35.4% |  |
| COc1ccc(NS(=O)(=O)c2cc(NC(=O)/C=C/c3cc(OC)c(OC)c(OC)c3)ccc2N2CCCCC2)cc1 |  | 6.68 µM (active) |
| CCC(=O)C1=C(c2cccc([N+](=O)[O-])c2)N(C(=O)CC)n2c(nnc2-c2ccccc2)S1 |  | 5.31 µM (active) |
| O=c1c2ccccc2nc(/C=C/c2cc(Br)ccc2O)n1CCCO |  | 9.44 µM (active) |
| O=C(Nc1cc(Cl)ccc1O)c1cc2nc(-c3ccc4c(c3)OCO4)cc(C(F)(F)F)n2n1 |  | 2.66 µM (active) |
| C=C(C)COc1ccc(-c2n[nH]c(C)c2-c2ccccc2)c(O)c1 |  | 4.73 µM (active) |
| N=c1n(CCN2CCCCC2)c2ccccc2n1CC(O)COc1ccc(Cl)cc1Cl (centres undefined) |  | 4.22 µM (active) |
| Cc1ccc(C)c(Oc2c(C(F)(F)F)oc3c(CN4CCN(C)CC4)c(O)ccc3c2=O)c1 |  | 0.75 µM (active) |
| Nc1cc(Cl)ccc1N1CCCC1 | 25.9% |  |

| SMILES | activity change, negative = inhibition | Potency |
| --- | --- | --- |
| CCOC(=O)c1c(NC(=O)CSc2cn(CCNC(=O)c3cccc(C(F)(F)F)c3)c3ccccc23)sc2c1CCC2 | 9.72% |  |
| O=C1C(Nc2ccccc2)=C/C(=N/S(=O)(=O)c2cccs2)c2ccccc21 |  | 0.335 µM (active) |
| CCN(CC)CCOC(=O)c1ccc(NC(=O)c2cc3c(=O)n(CC)c4ccccc4c3s2)cc1 |  | 2.66 µM (active) |
| CN1CCCCCC(O)c2cc(C(=O)N3CCN(Cc4ccccc4)CC3)ccc21 (centres undefined) | -27.5% |  |
| O=C(Cc1cccc(F)c1)N1CCCC(Cc2nc(C3CCOCC3)no2)C1 (centres undefined) | -15.4% |  |
| CCOC(=O)Cn1c(=O)oc2cc(S(=O)(=O)N3CCCC(C)C3)ccc21 (centres undefined) | 1.29% |  |
| O=C(Nc1ccc2c(N3CCCC3)ncnc2c1)c1cccc(Br)c1 |  | 0.668 µM (active) |
| CC1CC(C)CN(C(=O)CCNC(=O)c2ccccc2Cl)C1 (centres undefined) | 18.5% |  |
| COc1cc2ccccc2cc1C(=O)N1CCCC(C(F)(F)F)C1 (centres undefined) |  | 5.31 µM (active) |
| CCOc1ccc(NC(=O)c2cc3ccccc3cc2O)cc1 |  | 5.31 µM (active) |
| COc1cnc(-c2ccccn2)nc1Oc1ccc(C(C)(C)C)cc1 | 66.3% |  |
| O=C(NC(c1ccccc1)c1cc(Cl)c2cccnc2c1O)c1cccnc1 (centres undefined) |  | 7.5 µM (active) |
| CCn1c(=N)n(CC(O)c2cccs2)c2ccccc21 (centres undefined) | -26.2% |  |
| Cc1ccc(C(=O)N2CCN(c3nnc4c(Cl)cccn34)CC2)cc1F | -6.08% |  |
| Cc1ccc(NC2=C(c3ccc(C(F)(F)F)cc3)C(=O)c3ccccc32)cc1F |  | 1.88 µM (active) |
| CC1CCCN(Cc2c(O)ccc3c(=O)c(Oc4ccc(C(C)(C)C)cc4)c(C(F)(F)F)oc23)C1 (centres undefined) |  | 0.299 µM (active) |
| CCOC(=O)C1CCN(C(=O)CSc2nc(N)cc(=O)[nH]2)CC1 | 21.4% |  |
| COc1ccc(C(=O)N2CCC[C@H]2c2nc(-c3ccccc3Cl)no2)cc1OC | 4.37% |  |
| CC(C)(C)CC(=O)Nc1ccc(S(=O)(=O)N2CCCC2)cc1 | 23.1% |  |
| COc1ccc(CCN2CC(C(=O)N3CCC(CO)CC3)CCC2=O)cc1 (centres undefined) | 0% |  |
| CN(C)C(=O)c1cccnc1OC1CCN(CCc2ccccc2)CC1 | -4.1% |  |
| CCn1ccc2ccc(CN3CCCC(O)(CN4CCCC4)C3)cc21 (centres undefined) |  | 7.5 µM (active) |
| Cc1cc(F)ccc1NC(=O)Cn1c(=O)ccc2cc(S(=O)(=O)N3CCC(C)CC3)ccc21 | 1.53% |  |
| O=C(c1ccc([N+](=O)[O-])o1)N1CCN(c2nc3c(Cl)cccc3s2)CC1 |  | 4.22 µM (active) |

| SMILES | activity change, negative = inhibition | Potency |
| --- | --- | --- |
| CCN(CC)CCNC(=O)c1cn(CC)c2ccc(S(=O)(=O)N3CCOCC3)cc2c1=O | 29.7% |  |
| CCc1ccc(S(=O)(=O)Nc2cc(-c3cn4ccccc4n3)ccc2C)cc1 | -25.2% |  |
| Cc1csc(Nc2ccc3c(n2)CN(Cc2ccccc2C)C(=O)CO3)n1 |  | 19.3 µM (active) |
| COc1cc(Br)c(C2CC(=O)Nc3cc4c(cc32)OCCO4)cc1OC (centres undefined) |  | 2.37 µM (active) |
| CCCn1cc(SCC(=O)NCc2ccco2)c2ccccc21 |  | 8.41 µM (active) |
| CCCC(C)N1CC2(CCN(C(=O)Cn3nc(C)cc3C)CC2)OC1=O (centres undefined) | 20.9% |  |
| COc1cccc(CN2CCC3(C2)NC(=O)c2ccccc2CO3)c1 (centres undefined) | 1.2% [at 43.1 µM] |  |
| COc1ccccc1C(=O)NCc1nnc2ccc(-c3ccc(C)cc3)nn12 | 0% |  |
| COC1CN(c2ccc(C)cc2)C12CCN(C(=O)CCc1nc3ccccc3s1)CC2 (centres undefined) |  | 10.6 µM (active) |
| Cc1ccccc1C(=O)NNc1ccc(-c2csnn2)cc1 | 37.5% |  |
| COc1cc(NC(=O)Cn2ncc3c(=O)oc4ccccc4c32)cc(OC)c1OC |  | 2.66 µM (active) |
| O=C1CC(c2ccccc2)N(S(=O)(=O)c2cccc(F)c2)CCCCCN1 (centres undefined) | -1.58% |  |
| c1ccc(-[n+]2nc(Nc3cccc4ccccc34)sc2-c2c3ccccc3cc3ccccc23)cc1 |  | 5.96 µM (active) |
| CC(C)c1cc(C(=O)NC2CCN(c3ncccc3C#N)CC2)n(C)n1 | 5.19% |  |
| O=c1c([N+](=O)[O-])cccn1Cc1ccc(F)cc1Cl |  | 4.73 µM (active) |
| Cc1nc(-c2c3n(c(=O)n(Cc4ccc(OC(F)(F)F)cc4)c2=O)CCCC3)no1 | -13.9% |  |
| CCN(CC)c1ccc(NC(=O)COc2ccccc2C#N)cc1S(=O)(=O)Nc1ccccc1OC |  | 7.5 µM (active) |
| Cc1c(Cl)cccc1Nc1nn2c(=O)c3ccc(C(=O)NCCc4ccccc4)cc3nc2s1 |  | 7.5 µM (active) |
| c1ccc(COc2cncc(-c3cccnc3)c2)cc1 | 1.56% |  |
| COc1ccc(-c2c3c(nc4sc(C(=O)Nc5ccc(Cl)cc5)c(N)c24)CC(C)(C)CC3=O)cc1 |  | 0.376 µM (active) |
| Cn1nc(C(=O)NCC(=O)N2CCCCCCNC(=O)CC2c2ccccc2)c2ccccc21 (centres undefined) |  | 2.11 µM (active) |
| COc1cccc2c(=O)n(CC(=O)NCCc3ccccc3)ccc12 | 35.5% |  |
